Experimental data published in PubChem BioAssay AID1159580 (chemical genetic matrix, 2015).
Among all 5,500 compounds or so, about 2,000 (36%) were called active. Not shown: some 18% with an inconclusive outcome. No stated cut-off is given here; in the data, active means normalized growth mostly below about 0.91 (no sharp cut-off); inconclusive means no clear call, values can overlap the other calls; inactive means mostly above about 0.92. This is one part of the list.

Experiment: chemical genetic growth profiling, strain panel (AID 1159580);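 further: tested at 20 µM; growth read once vehicle control cultures reached saturation at 30 °C; 1 = growth at the plate median or of vehicle wells; lower values mean less growth of the strain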
Conditions: growth OD

Measured: normalized growth

CCc1cccc(C)c1N(C(=O)CCl)C(C)COC (stereo unspecified)
inactive: S. cerevisiae deletion strains, locus YAL013W, strain DEP1, hits give low values 1.01 | S. cerevisiae deletion strains, locus YBR021W, strain FUR4, hits give low values 0.996 | S. cerevisiae deletion strains, locus YBR229C, strain ROT2, hits give low values 1 | S. cerevisiae deletion strains, locus YCL029C, strain bik1, hits give low values 1.02 | S. cerevisiae deletion strains, locus YDL035C, strain GPR1, hits give low values 1.02 | S. cerevisiae deletion strains, locus YDL074C, strain BRE1, hits give low values 1.02 | S. cerevisiae deletion strains, locus YDL101C, strain DUN1, hits give low values 1.02 | S. cerevisiae deletion strains, locus YDL134C, strain PPH21, hits give low values 1.01 | S. cerevisiae deletion strains, locus YDL185W, strain tfp1, hits give low values 1.02 | S. cerevisiae deletion strains, locus YDL192W, strain arf1, hits give low values 1.02 | S. cerevisiae deletion strains, locus YDR101C, strain arx1, hits give low values 1.01 | S. cerevisiae deletion strains, locus YDR150W, strain NUM1, hits give low values 1.01 | S. cerevisiae deletion strains, locus YDR162C, strain NBP2, hits give low values 1.01 | S. cerevisiae deletion strains, locus YDR318W, strain mcm21, hits give low values 1.01 | S. cerevisiae deletion strains, locus YDR388W, hits give low values 1.01 | S. cerevisiae deletion strains, locus YDR502C, strain sam2, hits give low values 1.02 | S. cerevisiae deletion strains, locus YEL061C, strain CIN8, hits give low values 1.01 | S. cerevisiae deletion strains, locus YER110C, hits give low values 1.02 | S. cerevisiae deletion strains, locus YER155C, strain BEM2, hits give low values 1.01 | S. cerevisiae deletion strains, locus YER167W, strain BCK2, hits give low values 1.02 | S. cerevisiae deletion strains, locus YGL078C, strain dbp3, hits give low values 1.01 | S. cerevisiae deletion strains, locus YGL086W, strain mad1, hits give low values 1.01 | S. cerevisiae deletion strains, locus YGL248W, strain PDE1, hits give low values 1.01 | S. cerevisiae deletion strains, locus YGR078C, strain PAC10, hits give low values 1.02 | S. cerevisiae deletion strains, locus YGR135W, strain pre9, hits give low values 1.01 | S. cerevisiae deletion strains, locus YGR229C, strain SMI1, hits give low values 1.03 | S. cerevisiae deletion strains, locus YGR252W, strain gcn5, hits give low values 1.01 | S. cerevisiae deletion strains, locus YHR030C, strain SLT2, hits give low values 1.01 | S. cerevisiae deletion strains, locus YHR079C, strain IRE1 (second series), hits give low values 1.02 | S. cerevisiae deletion strains, locus YHR094C, strain hxt1, hits give low values 1.02 | S. cerevisiae deletion strains, locus YHR129C, strain ARP1, hits give low values 1.01 | S. cerevisiae deletion strains, locus YHR200W, strain rpn10, hits give low values 1.02 | S. cerevisiae deletion strains, locus YIL066C, strain RNR3, hits give low values 1.02 | S. cerevisiae deletion strains, locus YIL073C, strain SPO22, hits give low values 1.05 | S. cerevisiae deletion strains, locus YIL125W, strain kgd1, hits give low values 1.02 | S. cerevisiae deletion strains, locus YIR030C, strain dcg1, hits give low values 1.02 | S. cerevisiae deletion strains, locus YJL095W, strain BCK1, hits give low values 0.991 | S. cerevisiae deletion strains, locus YJL134W, strain LCB3, hits give low values 1.02 | S. cerevisiae deletion strains, locus YJL168C, strain set2, hits give low values 1.01 | S. cerevisiae deletion strains, locus YJL187C, strain SWE1 (second series), hits give low values 1.01 | S. cerevisiae deletion strains, locus YJR043C, strain POL32, hits give low values 1.02 | S. cerevisiae deletion strains, locus YJR075W, strain HOC1, hits give low values 1.01 | S. cerevisiae deletion strains, locus YKL009W, strain mrt4, hits give low values 1.03 | S. cerevisiae deletion strains, locus YKL068W, hits give low values 1.01 | S. cerevisiae deletion strains, locus YKL085W, strain MDH1 (second series), hits give low values 1.02 | S. cerevisiae deletion strains, locus YKL085W, strain MDH1, hits give low values 1.02 | S. cerevisiae deletion strains, locus YKL190W, strain CNB1, hits give low values 1.02 | S. cerevisiae deletion strains, locus YKR001C, strain vps1, hits give low values 1.03 | S. cerevisiae deletion strains, locus YLR039C, strain RIC1, hits give low values 0.993 | S. cerevisiae deletion strains, locus YLR058C, strain SHM2, hits give low values 1.01 | S. cerevisiae deletion strains, locus YLR102C, strain apc9, hits give low values 1.02 | S. cerevisiae deletion strains, locus YLR262C, strain YPT6, hits give low values 1.03 | S. cerevisiae deletion strains, locus YLR268W, strain sec22, hits give low values 1.01 | S. cerevisiae deletion strains, locus YLR330W, strain CHS5, hits give low values 1.01 | S. cerevisiae deletion strains, locus YLR342W, strain FKS1 (second series), hits give low values 1.04 | S. cerevisiae deletion strains, locus YLR371W, strain rom2, hits give low values 1.02 | S. cerevisiae deletion strains, locus YLR418C, strain cdc73, hits give low values 1.01 | S. cerevisiae deletion strains, locus YML016C, strain PPZ1, hits give low values 1.01 | S. cerevisiae deletion strains, locus YML032C, strain rad52, hits give low values 0.992 | S. cerevisiae deletion strains, locus YML124C, strain tub3, hits give low values 1.02 | S. cerevisiae deletion strains, locus YMR078C, strain ctf18, hits give low values 1.02 | S. cerevisiae deletion strains, locus YMR223W, strain ubp8, hits give low values 1.02 | S. cerevisiae deletion strains, locus YMR263W, strain SAP30, hits give low values 1 | S. cerevisiae deletion strains, locus YMR307W, strain GAS1, hits give low values 1 | S. cerevisiae deletion strains, locus YNL067W, strain RPL9B, hits give low values 1.01 | S. cerevisiae deletion strains, locus YNL128W, strain TEP1, hits give low values 1.01 | S. cerevisiae deletion strains, locus YNL153C, strain GIM3, hits give low values 1.01 | S. cerevisiae deletion strains, locus YNL233W, strain BNI4, hits give low values 1.01 | S. cerevisiae deletion strains, locus YNL250W, strain rad50, hits give low values 1.01 | S. cerevisiae deletion strains, locus YNL271C, strain bni1, hits give low values 1.03 | S. cerevisiae deletion strains, locus YNL298W, strain CLA4, hits give low values 1.02 | S. cerevisiae deletion strains, locus YNL307C, strain MCK1, hits give low values 1.02 | S. cerevisiae deletion strains, locus YNL322C, strain KRE1, hits give low values 1.01 | S. cerevisiae deletion strains, locus YNR052C, strain pop2, hits give low values 1.02 | S. cerevisiae deletion strains, locus YOL006C, strain TOP1, hits give low values 1.03 | S. cerevisiae deletion strains, locus YOL012C, strain htz1 0.819 | S. cerevisiae deletion strains, locus YOL147C, strain pex11, hits give low values 1.02 | S. cerevisiae deletion strains, locus YOR061W, strain CKA2, hits give low values 1.01 | S. cerevisiae deletion strains, locus YOR069W, strain VPS5, hits give low values 1.01 | S. cerevisiae deletion strains, locus YOR136W, strain idh2, hits give low values 1.01 | S. cerevisiae deletion strains, locus YOR144C, strain elg1, hits give low values 1.02 | S. cerevisiae deletion strains, locus YOR184W, strain ser1, hits give low values 1.03 | S. cerevisiae deletion strains, locus YOR316C, strain cot1, hits give low values 1.02 | S. cerevisiae deletion strains, locus YPL055C, strain LGE1, hits give low values 1.03 | S. cerevisiae deletion strains, locus YPL241C, strain CIN2, hits give low values 1.02 | S. cerevisiae deletion strains, locus YPR119W, strain clb2, hits give low values 1.01 | S. cerevisiae deletion strains, locus YPR141C, strain kar3, hits give low values 1.02 | S. cerevisiae deletion strains, locus YPR163C, strain tif3, hits give low values 1.02 | S. cerevisiae deletion strains, locus YPR167C, strain met16, hits give low values 1.02 | S. cerevisiae deletion strains, strain wtn01, hits give low values 1.02 | S. cerevisiae strains, strain wild type, hits give low values 1
